Source: PubChem
An excerpt weighted towards active compounds, which were near 12% of everything screened.
AmpC no deterg – qHTS Inhibitors of AmpC Beta-Lactamase (assay without detergent) | P00811 | AID 485341, 2010 | hit rate 0.52% among 330,000 | AmpC nitrocefin hydrolysis, absorbance 480 nm, 0.0001% Triton | Potency, µM (highest dose often 57.1 µM), for the others: top-dose activity change, negative = inhibition, most hits filed as inhibitors;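 also: plate controls were no compound for no effect and no enzyme for full effect; nearly all actives have a fitted effect of over 20% in size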
Target sequence (P00811 whole entry, looked up): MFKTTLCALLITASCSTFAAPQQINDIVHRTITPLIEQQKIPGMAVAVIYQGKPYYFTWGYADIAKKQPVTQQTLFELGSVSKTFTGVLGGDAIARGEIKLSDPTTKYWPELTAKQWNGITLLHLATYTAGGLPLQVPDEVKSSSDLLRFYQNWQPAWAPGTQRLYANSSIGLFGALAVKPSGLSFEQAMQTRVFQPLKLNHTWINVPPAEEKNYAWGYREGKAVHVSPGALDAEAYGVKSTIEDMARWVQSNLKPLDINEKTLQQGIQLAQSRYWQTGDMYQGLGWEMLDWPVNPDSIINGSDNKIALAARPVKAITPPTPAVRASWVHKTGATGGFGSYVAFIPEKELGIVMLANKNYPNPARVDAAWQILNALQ
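20 mM phosphate pH 7.0 + 0.01% (detergent screen) or 0.0001% Triton X-100; 5.3 nM AmpC reagent; cpd preinc 15 min RT; nitrocefin (800 uM stock) to start; A480 q20 s × 4 min; Activity was normalised to no-enzyme and no-compound control wells.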
Pf growth 48h – Primary qHTS for delayed death inhibitors of the malarial parasite plastid, 48 hour incubation; P. falciparum luciferase growth in erythrocytes, 48 h; Potency, µM (top dose mostly 28.7 µM), without a hit: at the highest dose activity change, negative = inhibition, hits mostly inhibitors; hit rate 5.9% among 310,000; also: % is scaled to controls: 0 for no effect and ±100 for the full control effect
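Luciferase-expressing P. falciparum in infected erythrocytes (2% hematocrit, 0.1% parasitemia final) in RPMI 1640/0.5% Albumax were exposed to compound for 48 hours at 37 C, 5% CO2; growth read as luminescence.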
Sm TGR block – qHTS Assay for the Inhibitors of Schistosoma Mansoni Peroxiredoxins; hit rate 3% among 360,000; purified TGR, DTNB reduction, TNB absorbance 405 nm; Potency, µM (doses to about 114 µM), without a hit: top-dose activity change, negative = inhibition, hits mostly inhibitors; Schistosoma mansoni thioredoxin glutathione reductase (TGR), Q962Y6; AID 485364, 2010; also: % is scaled to controls: 0 for no effect and ±100 for the full control effect; nearly all actives have a fitted effect of over 60% in size
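Kinetic colorimetric format: TGR-catalysed, NADPH-driven DTNB reduction monitored via TNB absorbance. Enzyme dispensed at 20 nM; compound exposure 15 min at room temperature before reaction start.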
SARS PLP yeast – qHTS of Yeast-based Assay for SARS-CoV PLP; hit rate 0.19% among 330,000; S. cerevisiae expressing SARS-CoV PLpro, growth rescue; Potency, µM (doses to about 32.9 µM), inactives show at the top dose activity, positive = growth rescue, hits mostly activators; calls by dose curve; also: 0% is about no effect; nearly all actives have a fitted effect of over 55% in size
Pf growth 96h – Primary qHTS for delayed death inhibitors of the malarial parasite plastid, 96 hour incubation; P. falciparum luciferase reporter growth, 96 h; Potency, µM (doses to about 28.7 µM), without a hit: top-dose activity change, negative = inhibition, most hits filed as inhibitors; hit rate 6.9% among 320,000; AID 504834, 2011; also: % is scaled to controls: 0 for no effect and ±100 for the full control effect
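Compounds incubated with erythrocytes infected by luciferase-expressing P. falciparum (2% hematocrit, 0.05% parasitemia final) for 96 hours, 37 C in 5% CO2. Growth inhibition scored as decreased luciferase luminescence.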
AmpC inh detg – qHTS Inhibitors of AmpC Beta-Lactamase (assay with detergent) | P00811 | AmpC hydrolysis of nitrocefin, absorbance 480 nm, 0.01% Triton | Potency, µM (highest dose often 114 µM), inactives show at the highest dose activity change, negative = inhibition, actives largely listed as inhibitors | hit rate 0.041% among 370,000 | AID 485294, 2010;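 also: 0% = no-compound wells and -100% = no-enzyme wells; nearly all actives have a fitted effect of over 25% in size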
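AmpC (5.3 nM in the dispensed reagent) in 20 mM phosphate pH 7.0 with 0.01% (detergent screen) or 0.0001% Triton X-100 was preincubated with compounds for 15 min at room temperature. Nitrocefin was then added from an 800 uM solution, and hydrolysis was followed at 480 nm.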
Active calls of the source: *; ? = inconclusive; . = no result shown; [ ] = another dose, or the depositor's remark. Unless noted, calls follow the shape of the dose curve; as a rule, active = well fitted curve in the direction sought with a large enough effect; inconclusive = small, poorly fitted or top-dose-only effect, or another doubt; inactive = no such curve, though single readings can be large; an effect the other way counts as inactive or inconclusive. Potency is read from the fitted curve at half-maximal effect.

SMILES	AmpC no deterg	Pf growth 48h	Sm TGR block	SARS PLP yeast	Pf growth 96h	AmpC inh detg
C/C(=N/NS(=O)(=O)c1cccc([N+](=O)[O-])c1)c1ccc2c(c1)OCO2	-22.6%	20.5%	-20.6%	2.1%	0.828µM*	4.4%
CC(=O)OCC(=O)Nc1cc(S(=O)(=O)N2CCCCCC2)ccc1Cl	-4.8%	6.7%	21.5%	-6.8%	-5.9%	-2.2%
CN(CCNC(=O)c1ccc(N2CCCC2=O)cc1)CCc1ccccc1	-12.2%	?	-16.5%	-8.4%	8.28µM*	-9.5%
CC(NC(=O)c1cccc(OC2CCN(C(=O)C3CC3)CC2)c1)c1ccc(F)cc1 (stereo unspecified)	65.4%	-19.4%	5.8%	-0.2%	?	-10.8%
Cc1ccc(-c2cc(-c3ccccc3)cc(-c3ccccc3)[n+]2-c2ccccc2C(=O)O)cc1	47.3%	10.4µM*	1.9%	-0.3%	2.94µM*	?
CCOC(=O)c1c(NC(=O)Cc2ccccc2)sc2c1CC(C)(C)NC2(C)C	99.0%	?	0.7%	3.0%	0.928µM*	?
O=C1N(Cc2cccnc2)C[C@@H]2C[C@@H](c3cccc(OC4CCCC4)c3)N3CCC[C@@]123	148.7%	8.28µM*	-17.5%[57.1 µM]	1.0%	42.2%	-5.2%
Cc1cc(C)cc(NC2=NC3(CCCCC3)N=C(N)N2)c1	14.6%	.	5.0%[11.4 µM]	-2.3%	1.04µM*	-5.9%
O=[N+]([O-])c1ccc(N2CCN(S(=O)(=O)c3ccccc3[N+](=O)[O-])CC2)cc1NCc1cccnc1	-40.0%	8.28µM*	0.7%	6.5%	10.4µM*	-6.3%
O=C(Nc1cc(Cl)ccc1Cl)C1Cc2ccccc2O/C1=N\O (stereo unspecified)	-35.8%	-0.2%	8.5%	1.5%	7.0%	-1.5%
CC(C)P(=O)(Cc1cccc(C#N)c1)C(C)C	-12.0%	2.2%	-1.5%	0.1%	38.7%	-7.4%
COCCNC(=O)C(=O)NNC(=O)CCc1ccccc1	-16.1%	18.5%	-2.6%	0.6%	43.9%	-1.6%
CSc1ncccc1C(=O)N1CCCC(C(=O)c2cc(F)ccc2F)C1 (stereo unspecified)	0.0%	-11.0%	6.5%	0.6%	9.28µM*	4.0%
CSc1ccccc1NC(=O)CN(C)Cc1ccc(Br)cc1	-5.8%	-6.8%	-0.8%	5.1%	-27.0%	?
CCOc1ccc(NC(=O)C2CCC(CNc3c(N4CCC(C)CC4)c(=O)c3=O)CC2)cc1 (stereo unspecified)	-5.3%	4.15µM*	-1.0%	0.9%	2.33µM*	-0.1%
COc1ccc(C(=O)Nc2cc3c(cc2N2CCOCC2)n(C)c(=O)n3C)cc1OC	-10.6%	?	1.0%	1.1%	?	5.2%
O=C(Nc1nnc(S(=O)(=O)N2CCc3ccccc32)s1)c1cccc(Cl)c1	.	.	-8.7%	.	.	-5.9%
O=C(Nc1ncccn1)C12CC3CC(CC(C3)C1)C2	-12.5%	-2.9%	-0.7%	1.2%	-3.5%	1.2%
COC(=O)C1=C(C)NC(C)=C(C(=O)OC)C1c1cc2cc(C)ccc2[nH]c1=O	23.2%	2.2%	?	0.9%	-16.3%	-7.0%
CCOC(=O)C(Cc1ccccc1)NC(=O)CCc1c(C)nc2ncnn2c1C (stereo unspecified)	-7.0%	1.5%	-21.0%	3.1%	22.0%	0.2%
COC(=O)c1ccccc1NC(=O)C/C(C)=N/NC(=O)Cc1ccc(Cl)cc1	7.1%	1.4%	-3.1%	-15.7%	-10.1%	-5.9%
O=C(CN1CCN(C(C(=O)Nc2ccc(Cl)cc2C(F)(F)F)c2ccccc2)CC1)NC1CC1 (stereo unspecified)	225.6%	3.29µM*	-10.8%	2.2%	4.15µM*	4.1%
CC(Sc1nccn1C)C(=O)Nc1ccccc1C#N (stereo unspecified)	.	.	11.5%	.	.	-0.4%
COc1ccccc1C(=O)NCCC(=O)N1CCCCC1	-0.5%	40.9%	1.5%	0.1%	25.7%	1.8%
COC(=O)c1c(NC(=O)c2ccco2)sc2c1CC(C)(C)NC2(C)C	18.8%	-1.0%	0.6%	0.7%	16.5µM*	3.0%
SMILES	AmpC no deterg	Pf growth 48h	Sm TGR block	SARS PLP yeast	Pf growth 96h	AmpC inh detg
Cc1ccc2cn[nH]c2c1NC(N)=S	-5.9%	-5.9%	-7.6%	0.1%	?	-13.8%
COc1ccc(CCN2CCCn3c2nc2c3c(=O)n(Cc3ccccc3F)c(=O)n2C)cc1OC	21.3%	2.33µM*	?	-2.4%	2.94µM*	-13.2%
Cc1ccc(C(=O)/C=C/c2cc(Br)cc(Br)c2O)o1	-28.0%	7.5%	1.58µM*	-4.6%	14.3%	5.2%
COc1ccc(S(=O)(=O)N2CCCCC2)cc1NC(=O)c1[nH]c(C)c(C(C)=O)c1C	-25.9%	.	.	-3.1%	.	.
Nc1c(N(CCC2=CCCCC2)C(=O)c2ccccc2F)c(=O)[nH]c(=O)n1Cc1ccccc1	-48.0%	?	-18.7%	3.0%	?	?
CCOC(=O)c1sc(NC(=O)C2CC(=O)N(c3ccccc3OC)C2)nc1C (stereo unspecified)	67.1%	?	-12.5%	-5.0%	?	-9.8%
Cc1cc(C(F)(F)F)n2nc(-c3cnn(C)c3C(F)(F)F)c(Br)c2n1	89.4%	?	6.8%	1.5%	?	?
CC(=O)c1ccc(OCc2cc(C(=O)N3CCC[C@H]3CO)no2)cc1	-7.0%	-11.8%	50.1µM*	-0.2%	?	0.2%
Cn1cnc(Sc2ncnc3nc[nH]c23)c1[N+](=O)[O-]	-10.1%	-27.4%	?	0.9%	-26.6%	-5.2%
N=c1c(S(=O)(=O)c2ccccc2)cc2c(=O)n3ccccc3nc2n1CCCN1CCOCC1	97.4%	?	15.8µM*	2.8%	18.3%	?
COc1cc(OC)cc(C(=O)NC(=S)NCCc2ccccc2)c1	-4.3%	-10.2%	10µM*	?	-19.4%	4.8%
CCOC(=O)C(Cc1ccccc1)NC(=O)CCc1c(C)nc2nc(C)nn2c1C (stereo unspecified)	-7.3%	5.8%	8.8%	-3.7%	7.38µM*	5.5%
COc1cccc(/C=N/Nc2ncnc3c2ncn3Cc2ccccc2)c1O	-29.2%	1.85µM*	0.3%	?	2.33µM*	-14.1%
Cc1cccc(C)c1NC(=O)CCCN1CC(C)OC(C)C1 (stereo unspecified)	-3.3%	.	2.9%	6.2%	-0.8%	1.7%
CCOC(=O)c1sc(NC(=O)CNCc2ccccn2)c(C(=O)OCC)c1C	50.9%	1.04µM*	-16.2%	-0.8%	0.415µM*	-4.9%
CCCCN(c1ccccc1)c1ncnc2c1cnn2-c1ccc(Cl)cc1	.	.	3.2%	.	.	2.2%
CCc1cccc(C)c1Nc1c(-c2ccc(SC)cc2)nc2sccn12	.	.	-4.0%	.	.	-0.1%
CCOc1cc(CNc2ccc3cn[nH]c3c2)ccc1OC	-13.9%	.	-3.8%	-10.5%	13.1µM*	-14.7%
COc1ccc(NC(=O)c2c(NC(=O)COc3ccccc3)sc3c2CCC(C)C3)cc1 (stereo unspecified)	.	.	-7.5%	.	.	4.3%
COc1cc2c(cc1OC)C(c1cccc([N+](=O)[O-])c1)NC(=O)C2 (stereo unspecified)	-11.6%	3.9%	-22.0%	1.4%	6.57µM*	-5.3%
